Screens: PubChem, National Center for Advancing Translational Sciences (NCATS)
AMA1-RON2 inh: inhibitors of Plasmodium falciparum AMA1-RON2 interaction; AlphaScreen AMA1-biotinylated RON2 peptide binding; Potency, µM (series often up to 58.2 µM), for inactives: top-dose activity change, negative = inhibition, most hits filed as inhibitors; actives 0.2% (n = 360,000);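 note: 0% = vehicle wells and -100% = peptide control; nearly all actives have a fitted effect of over 45% in size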
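AMA1 (3D7) with his tag at 25 nM final met compounds first, then biotinylated RON2 peptide at 25 nM; detection used donor plus acceptor beads, 10 µg/mL apiece, read by AlphaScreen after 30 min at room temperature.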
Pf growth 48h: inhibits P. falciparum growth in the first generation, 48 h | P. falciparum luciferase growth in erythrocytes, 48 h | Potency, µM (series often up to 28.7 µM), for inactives: at the highest dose activity change, negative = inhibition, actives largely listed as inhibitors | actives 5.9% (n = 310,000)
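Cell-based growth assay: transgenic P. falciparum expressing firefly luciferase, cultured in red cells within RPMI 1640 containing 0.5% w/v Albumax, 24 mM bicarbonate and gentamycin. A drop in luciferase activity indicates inhibition.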
VACV mCherry inh: vaccinia inhibition (mCherry reporter). actives 0.63% (n = 310,000). Vaccinia virus mCherry reporter infection, fluorescence. AID 720579. Potency, µM (highest dose often 36.5 µM), for inactives: at the highest dose activity change, negative = inhibition, actives largely listed as inhibitors; calls by dose curve; tested in A549 cells; note: nearly all actives have a fitted effect of over 35% in size
Vaccinia Venus: vaccinia inhibition (Venus reporter); Vaccinia virus Venus reporter expression, fluorescence; Potency, µM (highest dose often 36.5 µM), for inactives: at the top dose activity change, negative = inhibition, actives largely listed as inhibitors; actives 0.46% (n = 330,000); calls by dose curve; tested in A549 cells; note: nearly all actives have a fitted effect of over 30% in size
Pf growth 96h: inhibits malaria parasite growth, 96 h; actives 6.9% (n = 320,000); Potency, µM (series often up to 28.7 µM), for inactives: at the highest dose activity change, negative = inhibition, hits mostly inhibitors; P. falciparum luciferase reporter growth, 96 h
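Infected RBCs, 2% Hct / 0.05% parasitemia final; luciferase-reporter P. falciparum; cpd 96 h, 37 C, 5% CO2; luciferase detection reagent; luminescence.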
* = called active by the depositor; i = inactive; ? = inconclusive; · = no result given; [ ] = remark or other dose. Compounds with a hit are over-represented: about 8.7% of the library has one in this group of screens. Unless noted, calls come from the whole dose curve; as a rule, active = well fitted curve in the direction sought with a large enough effect; inconclusive = small, poorly fitted or top-dose-only effect, or another doubt; inactive = no such curve, though single readings can be large; an effect the other way counts as inactive or inconclusive. Unless noted, % is set by controls: 0 for no effect and ±100 for the full control effect; potency is the fitted concentration of half-maximal effect.

SMILES	AMA1-RON2 inh	Pf growth 48h	VACV mCherry inh	Vaccinia Venus	Pf growth 96h
COC(=O)N1CCCc2cc(S(=O)(=O)N3CCN(c4ccccc4)CC3)ccc21	·	·	-4%	3%	·
O=C(N/N=C/c1ccc([N+](=O)[O-])s1)c1cccc(Br)c1	37%	4.1µM*	?	?	4.1µM*
COCCCn1c(=N)c(C(N)=S)cc2c(=O)n3cccc(C)c3nc21	-2%	·	5%	-3%	·
Cc1c(Cl)cccc1N1CCn2c1nc1c2c(=O)n(CC(=O)O)c(=O)n1C	·	·	-5%	-7%	·
CN(C)CCCN=Cc1c(-c2ccccc2)[nH]n(-c2nc3ccccc3s2)c1=O	12%	13%	i	-1%	?
Cc1cc2ccccc2c(=O)n1CC(=O)N(C)c1ccc(F)cc1	36%	11%	-17%	-5%	10µM*
Cc1cc(C)cc(N(CCC#N)C(=O)CSc2ncnc3sccc23)c1	-26%	12µM*	-5%	-29%	?
CCc1ccccc1NC(=O)CSc1nc2c(oc3ccccc32)c(=O)n1-c1ccccc1F	·	·	-5%[7.34 µM]	-4%[7.34 µM]	·
CCCCCCC(=O)N(O)C1CC(=O)N(c2ccc(Br)cc2)C1=O (stereo not given)	5%	13µM*	·	·	2%
OCCN(CCO)c1ccc(/C=C/c2ccnc3ccccc23)cc1	·	·	-9%	-13%	·
O=C(O)c1cc(NC(=O)c2ccc(Cl)c([N+](=O)[O-])c2)cc(C(=O)O)c1	0%	23%	i	-11%	52%
O=C(Nc1ccc(Cl)cn1)c1cnn2c1NC(=C1CC1)C=C2C(F)F	·	·	?	-25%	·
CN1CCN(C(=O)CCN2C(=O)/C(=C\c3ccc(F)cc3)SC2=S)CC1	0%	·	-1%	-16%	·
COC(=O)CC1Oc2ccc(C)cc2-n2cc(-c3ccc(C)cc3)nc21 (stereo not given)	·	·	-11%	-8%	·
CC(C)(C)OC(=O)NCc1ccc(CNC(=O)c2[nH]cnc2C(=O)NC2CCN(C(=O)OC(C)(C)C)CC2)cc1	119%	5.9µM*	?	-23%	?
CCn1cc(C(=O)O)c(=O)c2cc(F)c(N3CCN(S(=O)(=O)c4ccc(NC(C)=O)cc4)CC3)cc21	52%	6.6µM*	-13%	-2%	?
Cc1c(C(=O)N2CCOc3ccccc3C2)sc2ncnc(NCCCN3CCOCC3)c12	·	·	-9%	-6%	·
COc1cc(/C=N/NC(=O)C(=O)/C=C2\NC3(CCCC3)Cc3ccccc32)ccc1O	2%[2.32 µM]	?	-30%	-25%	?
CCOc1ccc(CNc2ccc(N3CCN(Cc4ccccc4)CC3)cc2)cc1	-12%	3%	?	6%	9.3µM*
COc1ccc(/C(=N/Nc2ncnc3ccccc23)C(=O)O)cc1	52%	?	10µM*	-26%	0%
COCCNC(=O)/C(C#N)=C/C=C/c1ccccc1	-1%	13µM*	-17%	-10%	?
CN1CCc2cccc3c2C1Cc1ccc(O)c(O)c1-3 (stereo not given)	?	?	-14%	-14%	10µM*
COc1ccc(N/C=C\C(=O)c2ccc(Br)cc2)cc1OC	-7%[2.32 µM]	71%	-2%	0%	1.9µM*
Cc1ccc(OCC(O)CN2CCCC2)cc1 (stereo not given)	0%	2%	i	-9%	?
Fc1ccc(Nc2nc3ccccc3c3nncn23)c(Cl)c1	·	·	-7%	-3%	·
SMILES	AMA1-RON2 inh	Pf growth 48h	VACV mCherry inh	Vaccinia Venus	Pf growth 96h
C#CCOCCOCCOCCNc1nc(N2CCN(C(=O)CCCCCCCCCCNC(=O)[C@H](CCCCN)n3cc(C[C@@H](C)CC)nn3)CC2)nc(N2CCN(C(=O)CCCCCCCCCCNC(=O)[C@H](CCCN=C(N)N)n3cc(C[C@@H](C)CC)nn3)CC2)n1	?	3.3µM*	?	8.9µM*	3.3µM*
Cc1cccc(C(=O)Nc2ccc(N3CCC(N4CCCCC4)CC3)c(C(=O)O)c2)c1	·	·	-2%	-18%	·
O=C(Nc1nc(-c2ccc(Cl)s2)cs1)c1ccccc1	-18%	·	-14%	-16%	9.3µM*
CCCCn1c(=N)n(CC(O)COc2ccc(C)cc2)c2ccccc21 (stereo not given)	12%	2.3µM*	·	·	·
C[N+]1(CC(COCc2ccccc2)OC(=O)Cc2ccccc2)CCOCC1 (stereo not given)	-9%	13µM*	-10%	-16%	?
O=C(Nc1ccc(Oc2ncccn2)cc1)c1ccco1	10%	40%	-9%	-6%	21%
C=CCNc1nc(NCCCN2CCCC2=O)c2sc(-c3ccccc3)cc2n1	20%	·	?	?	·
CC(C)c1ccc(-n2c(-c3ccccc3)c[n+]3c2CCc2ccccc2-3)cc1	-10%	1µM*	?	?	0.83µM*
O=C(Nc1ccc(F)cc1F)N1CCN(C/C=C/c2ccccc2)CC1	-6%	·	i	-4%	?
